Experimental data from PubChem BioAssay (NCI).
This is part of a sample that, as a whole, favours compounds with a hit. Of some 79,000 tested, about 15% had one in any assay. Cut-off read from the data, not from the text of the source: active = growth inhibition above about 70%; inactive = the rest.

Experiments:
[1] = NCI Yeast Anticancer Drug Screen. Data for the rad50 strain (AID 155);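 note: 0% = growth of vehicle-only cultures of the same strain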; details: S. cerevisiae rad50 strain growth inhibition; at 50.0 µM; active compounds read high
How it was run: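 DNA repair mutant yeast, compound exposure, growth read-out; inhibition is taken relative to vehicle.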

[2] = NCI Yeast Anticancer Drug Screen. Data for the mec2-1 strain (AID 157); details: S. cerevisiae mec2-1 strain, at 50.0 µM, active compounds read high
How it was run: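 Each compound was tested on mec2-1 yeast, a strain altered in DNA damage repair or cell cycle control. Growth inhibition is reported relative to vehicle.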

[3] = NCI Yeast Anticancer Drug Screen. Data for the sgs1 mgt1 strain (AID 161);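 note: 0% = growth of cultures given vehicle only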; details: S. cerevisiae sgs1 mgt1 strain, at 50.0 µM, active compounds read high
How it was run: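 Test agents were incubated with a DNA-repair-mutant yeast strain. Growth was then read and compared against vehicle-treated controls.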

[4] = NCI Yeast Anticancer Drug Screen. Data for the cln2 rad14 strain (AID 165);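 note: 0% = growth equal to vehicle treated cultures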; details: S. cerevisiae cln2 rad14 strain, at 50.0 µM, active compounds read high
How it was run: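 Test compounds were added to cln2 rad14 yeast cultures; inhibition of growth was then determined by comparison with vehicle treatment.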

[5] = NCI Yeast Anticancer Drug Screen. Data for the bub3 strain (AID 167); details: S. cerevisiae bub3 mutant strain, at 50.0 µM, active compounds read high
How it was run: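 In this screen, a yeast mutant lacking normal mitotic checkpoint function is challenged with compound. Relative growth versus vehicle gives the inhibition value.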

[6] = NCI Yeast Anticancer Drug Screen. Data for the mlh1 rad18 strain (AID 175); details: S. cerevisiae mlh1 rad18 strain growth inhibition; at 50.0 µM; active compounds read high
How it was run: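 Inhibition values reflect reduced growth of mutant yeast versus vehicle-treated controls following compound exposure; the mutations affect DNA damage repair.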

Measured: growth inhibition

CCOC(=O)NC(=O)c1cn(CCCOC(=O)CCCCCCCCC(=O)OCCCn2cc(C(=O)NC(=O)OCC)c(=O)n(C)c2=O)c(=O)n(C)c1=O
inactive: [1] -16.4% | [2] -25.1% | [3] -25.2% | [4] 6% | [5] 4.3% | [6] -23.7%

CCCCCCCC(=O)C(C)C
inactive: [1] 7.55% | [2] 5.85% | [3] 11.8% | [4] 4.4% | [5] 9.6% | [6] 4.35%

CC(C)c1ccc(C(=O)OCCCc2ccccc2)cc1
inactive: [1] 8.7% | [2] -5.65% | [3] 18.2% | [4] -10.7% | [5] 4% | [6] 0.8%

N#CC(C#N)=C(O)/C(=C/c1ccccc1[N+](=O)[O-])NC(=O)c1ccccc1
inactive: [1] 2.75% | [2] -5.6% | [3] -3.65% | [4] 23.9% | [5] 1.75% | [6] 40.4%

CCOC(=O)c1oc2c(OC)ccc3c2c1CCC3
inactive: [1] 7.7% | [2] 4% | [3] 1.8% | [4] -9.4% | [5] -6.25% | [6] 30.8%

CC1OC(c2cccc([N+](=O)[O-])c2)OCC1(C)C (stereo unspecified)
inactive: [1] -14.7% | [2] -19.4% | [3] -4.9% | [4] -32.6% | [5] 15.1% | [6] -16.6%

C=CCc1cc(OC)c(O)c(C(=O)OCC)c1
inactive: [1] -2.35% | [2] -12.8% | [3] -3.25% | [4] 1.3% | [5] 7.65% | [6] -2.15%

CCSCCC(Nc1ncnc2nc[nH]c12)C(=O)O (stereo unspecified)
inactive: [1] -17.8% | [2] 8.75% | [3] -5.65% | [4] -17% | [5] -4.8% | [6] -19.4%

CC(=O)C1=CCC2[C@H]3CC=C4C[C@H](O)CC[C@@]4(C)C3CC[C@@]12C (stereo partly specified)
inactive: [1] 21.2% | [2] 55.2% | [3] 49.8% | [4] 17.9% | [5] 58.6% | [6] 37.7%

COC(=O)/C=C(/C(=O)OC)c1c(C)c(C)c2c(C)cc(C)cc(C)c1-2
inactive: [1] 20.7% | [2] 14.4% | [3] 3.8% | [4] 17.4% | [5] 34.9% | [6] 22.2%

CC(C)(CO)C(O)C(=O)NCCO (stereo unspecified)
inactive: [1] 14.8% | [2] -0.15% | [3] 6.05% | [4] 5.15% | [5] 3.3% | [6] -10.4%

CC(=O)OCC(CO)(CO)COC(C)=O
inactive: [1] 8.25% | [2] 8.65% | [3] -16.2% | [4] 7.45% | [5] -3.7% | [6] -6.7%

CCOC(=O)c1c(C)c2c(n1C)CCC(C#N)C2=O (stereo unspecified)
inactive: [1] 9.3% | [2] 10.4% | [3] 9.8% | [4] 21.1% | [5] 9.05% | [6] 17.5%

CCOc1c(N=Nc2ccccc2)c(C)nn1C(N)=S
inactive: [1] -55.9% | [2] -24.6% | [3] 9.95% | [4] -40.9% | [5] 0.4% | [6] 3.4%

CCC1CCCCC1O (stereo unspecified)
inactive: [1] 1.6% | [2] -7% | [3] -30.5% | [4] 7.35% | [5] -22.7% | [6] 6.1%

COc1cc(N(CCC#N)CCC#N)ccc1/C(N=Nc1ccccc1)=N/NC(=O)c1cc(Br)ccc1O
inactive: [1] 31.4% | [2] 37.1% | [3] 44.2% | [4] 3.3% | [5] 35.9% | [6] 21.4%

OCC1C=Cc2ccccc21 (stereo unspecified)
inactive: [1] -3.8% | [2] 0.65% | [3] -0.6% | [4] 2.15% | [5] 14.5% | [6] -2.4%

COC(=O)C[C@@]1(C(=O)OC)[C@@H](C(=O)OC)C(C(=O)OC)=NN1C
inactive: [1] -5.35% | [2] -18.4% | [3] 0.85% | [4] -49% | [5] 18.1% | [6] -4.45%

CC(=O)c1nc2ccccc2n1CC(=O)c1ccc([N+](=O)[O-])cc1
inactive: [1] -0.65% | [2] 8.7% | [3] 6.2% | [4] -8% | [5] 3.45% | [6] -8.1%

O=C(OCC(OC(=O)c1ccccc1)C(OC(=O)c1ccccc1)C(O)C(O)CO)c1ccccc1 (stereo unspecified) (tested in a mixture with another compound)
inactive: [1] -6.8% | [2] -4.1% | [3] 9.55% | [4] -17.9% | [5] -12.2% | [6] 28.6%

O=C(OCC1OC(OC(=O)c2ccc([N+](=O)[O-])cc2)CC(OC(=O)c2ccc([N+](=O)[O-])cc2)C1OC(=O)c1ccc([N+](=O)[O-])cc1)c1ccc([N+](=O)[O-])cc1 (stereo unspecified)
inactive: [1] 11.2% | [2] 15.2% | [3] 4.1% | [4] -7.35% | [5] -4.15% | [6] 36.5%

COC1=CC(=O)N/C1=C(\OC)c1ccccc1
inactive: [1] -24.5% | [2] -0.95% | [3] -7% | [4] -5.6% | [5] -15.2% | [6] -5.2%

Cc1cc2ccccc2n1C
inactive: [1] 4.05% | [2] 5.45% | [3] 39.5% | [4] 10.1% | [5] 31.9% | [6] 18.2%

O=Cc1cccc2c([N+](=O)[O-])cccc12
inactive: [1] 55.5% | [2] 19.5% | [3] 32.6% | [4] 6.95% | [5] -1.9% | [6] 49.5%

O=C(Nc1ccccc1CCl)Nc1ccccc1CCl
inactive: [1] -30.9% | [2] -26.4% | [3] -15.8% | [4] 0.7% | [5] -23.2% | [6] -28.8%

O=C1NC(=O)C2C3CCC(C3)C12 (stereo unspecified)
inactive: [1] 13.6% | [2] -6.15% | [3] -7.65% | [4] -41.8% | [5] 4.65% | [6] 0.4%

O=C1CSCc2sccc21
inactive: [1] 37% | [2] 26.1% | [3] 6.55% | [4] -14.4% | [5] 17.3% | [6] 2.95%

Cc1ccc(-c2cc(-c3ccccc3)c(C#N)c(=O)[nH]2)cc1
inactive: [1] 16.1% | [2] 9.4% | [3] 12.6% | [4] 8.55% | [5] 3.8% | [6] 25.6%

Cc1cccc[n+]1CC(=O)c1ccccc1[N+](=O)[O-]
inactive: [1] -5% | [2] 6.85% | [3] -3.3% | [4] -6.55% | [5] -20.6% | [6] 8.1%

CC(=O)CC(=O)N1CCCC(C)C1 (stereo unspecified)
inactive: [1] -2.85% | [2] -40.8% | [3] -38.5% | [4] 9.1% | [5] -10.9% | [6] 1.3%

CCCCCCCCNC(=O)/C(=C\c1ccc(/C=C(/NC(=O)c2ccccc2)C(=O)NCCCCCCCC)cc1)NC(=O)c1ccccc1
inactive: [1] -14% | [2] -23.4% | [3] -20.4% | [4] 11.7% | [5] -17.9% | [6] -4%

CCCC(=O)OCC(C)(C)COC(=O)CCC
inactive: [1] -5.65% | [2] -13.2% | [3] 10.9% | [4] 3.5% | [5] 16% | [6] 6.6%

N#CC1=CCc2ccccc2N1C(=O)Oc1ccccc1
inactive: [1] 58.5% | [2] 12.7% | [3] 50% | [4] 19.4% | [5] 64.6% | [6] 47.2%

O/N=C/c1ccc(O)c(O)c1
inactive: [1] 16.4% | [2] -7.35% | [3] -4.05% | [4] -0.7% | [5] 10.8% | [6] 4.75%

O=c1[nH]c2cc(Cl)ccc2nc1/C(=N\O)C(O)c1cccc([N+](=O)[O-])c1 (stereo unspecified)
inactive: [1] 6.7% | [2] -9.55% | [3] -7.75% | [4] 11.9% | [5] -5.1% | [6] -13.2%

Cc1cc(N(CCC#N)CCC#N)ccc1N=Nc1ccc(C(=O)O)cc1
inactive: [1] -30.9% | [2] -34.6% | [3] -13.7% | [4] -1.15% | [5] -2.9% | [6] -25%

Cc1nc2cc(C)c(C)cc2[nH]1
inactive: [1] -7.55% | [2] -1% | [3] 3.75% | [4] -9.15% | [5] 8.9% | [6] 5.8%

COc1cc(C)c2cccc(C)c2n1
inactive: [1] 6.6% | [2] 3.85% | [3] -0.4% | [4] -32.2% | [5] -8.8% | [6] 8.7%

Cc1cccc(NC(=O)Nc2ccccc2Cl)c1C
inactive: [1] 11.2% | [2] 5.15% | [3] 0.65% | [4] -3.65% | [5] -2.3% | [6] -9.45%

NC(=O)SCCC(N)C(=O)O (stereo unspecified)
inactive: [1] 8.4% | [2] 27.5% | [3] 3% | [4] 12.7% | [5] 17.9% | [6] -4.9%

CNCC(OC(C)C)c1ccc(O)c(O)c1 (stereo unspecified)
inactive: [1] -3.3% | [2] -2.85% | [3] -0.05% | [4] -36.4% | [5] -19.2% | [6] 16.2%
